# PrPC surface inh: reduces human prion protein on the cell surface; cell surface PrPC, TR-FRET read-out; inhibition, % at 13.8 µM; AID 720596; 370,000 compounds, 0.43% hits; in the data active = inhibition above about 24%; note: 0% = median of the test wells and 100% = reference compound wells
# TcdB GH inh: blocks C. difficile toxin B glycohydrolase activity | TcdB glycohydrolase enzymatic assay, plate reader | AID 652162 | inhibition, % at 9.99 µM | P18177 | 350,000 compounds, 0.24% hits; in the data active = inhibition above about 10%
# VHR inh abs: inhibitors of human VHR1 phosphatase (DUSP3) | P51452 | recombinant VHR phosphatase, pNPP absorbance | inhibition, % at 13.3 µM | 290,000 compounds, 0.52% hits | AID 1654; in the data active = inhibition above about 50%
# Target sequence (P51452 whole entry, looked up): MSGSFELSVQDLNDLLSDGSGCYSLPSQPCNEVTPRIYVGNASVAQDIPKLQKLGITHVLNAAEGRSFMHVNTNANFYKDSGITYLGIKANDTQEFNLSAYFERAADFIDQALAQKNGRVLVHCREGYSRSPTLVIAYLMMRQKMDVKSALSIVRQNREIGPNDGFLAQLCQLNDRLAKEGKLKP
# Numbers without * were called inactive; / = no result shown. The list is not random: actives were taken first. Their share in the collection is about 0.82%.
SMILES,PrPC surface inh,TcdB GH inh,VHR inh abs
C[C@H]1CN([C@@H](C)CO)C(=O)c2cc(-c3cccnc3)cnc2O[C@H]1CN(C)C(=O)C1CCOCC1,/,-1,/
CO[C@H]1CN(C)C(=O)c2ccc(NC(=O)C3CC3)cc2OC[C@H](C)N(C(=O)c2ccccc2)C[C@H]1C,/,0,/
COc1cccc(C(=O)Cn2c(=O)n(CCC(=O)NCC3CCCO3)c(=O)c3cc(OC)c(OC)cc32)c1 (configuration not stated),-3,1,15
CCCC(C(=O)NC(C)(C)CC)N(Cc1ccco1)C(=O)CNS(=O)(=O)c1ccccc1 (configuration not stated),5,1,58*
CCn1c(=N)c(S(=O)(=O)c2ccc(C)cc2)cc2c(=O)n3ccccc3nc21,-7,1,52*
COc1ccc(-n2c(Cn3c(=O)sc4ccccc43)nnc2SCC(=O)N2CCCC2)cc1,-8,0,50*
CCCCNC(=O)c1cc(C)nc2ccccc12,-1,0,3
Cn1c(=O)c2sccc2n2c(CCCC(=O)NCc3ccc(F)cc3)nnc12,-3,2,60*
Cc1ccc(NC(=O)C2OCCc3ccccc32)cc1C (configuration not stated),0,11*,16
O=C(c1ccc(OC2CCN(CCc3ccccc3)CC2)cc1)N1CCC(CO)CC1,-12,0,51*
Cc1ccc(S(=O)(=O)Nc2cccc3c2O[C@H](CN(C)Cc2ccc(C(=O)O)cc2)[C@@H](C)CN([C@@H](C)CO)C3=O)cc1,/,0,/
O=C1Nc2ccccc2C1Cc1ccccc1 (configuration not stated),4,3,29
O=C(NCc1cccnc1)c1sc2ccccc2c1Cl,8,0,22
O=C(Nc1ccc2c(c1)[C@H]1C[C@@H](CC(=O)N3CCCCC3)O[C@@H](CO)[C@H]1O2)c1cccnc1,/,2,/
CO[C@@H]1CN(C)C(=O)c2ccc(NC(=O)c3ccccc3F)cc2OC[C@H](C)N(CC2CCOCC2)C[C@@H]1C,/,0,/
COc1ccc(NC(=O)Nc2ccc3c(c2)C(=O)N([C@@H](C)CO)C[C@@H](C)[C@@H](CN(C)C(=O)c2ccccc2)OCCCC[C@@H](C)O3)cc1,/,0,/
COCCCNC(=S)N(CCO)Cc1cc2cc3c(cc2[nH]c1=O)OCO3,2,0,52*
CC1CN(C(=O)CCC(=O)NCCCN2C(C)CCCC2C)c2ccccc2O1 (configuration not stated),-2,-1,53*
CC1(C)CC(=O)c2cc(OCC(=O)NCCCN3CCN(c4ccc(F)cc4)CC3)ccc2O1,-4,/,53*
C[C@@H]1CN([C@@H](C)CO)C(=O)Cc2cc(NC(=O)Nc3ccc(C(F)(F)F)cc3)ccc2O[C@@H]1CN(C)C(=O)NC1CCCCC1,/,-1,/
COc1cc2[nH]c(C(=O)Nc3ccc(F)cc3)cc2c(OC)c1OC,5,1,53*
COc1ccc(CN(C)C[C@H]2Oc3ccc(NC(=O)CCC(F)(F)F)cc3CC(=O)N([C@H](C)CO)C[C@@H]2C)cc1,/,0,/
O=[N+]([O-])c1ccc(/C=[N+](\[O-])CCO)o1,-13,1,53*
CCOC(=O)c1cc([N+](=O)[O-])sc1NC(=O)CC,-14,0,22
Cc1ccccc1NS(=O)(=O)c1ccc(C(=O)N2CCCCCCC2)cc1,9,0,/
SMILES,PrPC surface inh,TcdB GH inh,VHR inh abs
C[C@@H]1CN([C@@H](C)CO)C(=O)c2cc(N(C)C)ccc2O[C@@H](C)CCCCO[C@H]1CN(C)Cc1ccc2c(c1)OCO2,/,-12,/
CN(C)S(=O)(=O)c1ccc(SCC(=O)Nc2ccc3c(c2)OCCO3)nc1,11,0,/
CC(=O)Nc1ccc(NC(=O)[C@@H]2CCCN2S(=O)(=O)c2ccc3c(c2)OCCO3)cc1,5,16*,24
O=C1c2cc(CO)cc(O)c2C(=O)c2c(O[C@@H]3OC(CO)[C@@H](O)[C@@H](O)[C@@H]3O)cccc21 (some centres not stated),-49,0,/
O=C(NCCc1ccncc1)[C@@H]1[C@@H](CO)[C@@H]2Cn3c(ccc(-c4ccncc4)c3=O)[C@H]1N2,/,-9,/
CO[C@H]1CC[C@H]2CCOc3c(C#N)cccc3C(=O)N(C)[C@H](C)C(=O)N(C)C[C@@H]1O2,/,0,/
C[C@@H]1CN([C@@H](C)CO)C(=O)Cc2cc(NC(=O)Cc3ccccc3)ccc2O[C@@H]1CN(C)Cc1ccncc1,/,-2,/
C[C@H]1CN([C@@H](C)CO)C(=O)c2cc(C3=CCCCC3)cnc2O[C@@H]1CN(C)Cc1ccncc1,/,-1,/
Cc1cc(C)c(S(=O)(=O)c2ccc(Cl)cc2C)c(Cl)n1,13,11*,20
CCN1CCCC1CNC(=O)c1cc([N+](=O)[O-])c(N(C)C)cc1OC (configuration not stated),-11,1,57*
Cc1ccc(S(=O)(=O)N2CC(CO)=CCC2c2ccccc2)cc1 (configuration not stated),-2,26*,/
Cc1ccccc1NS(=O)(=O)c1ccc(OCC(=O)N2CCCCC2)cc1,-3,11*,-12
O=C(Nc1ccc(N2CCOCC2)c(Cl)c1)c1ccc(Cl)cc1,-8,22*,4
O=C(Nc1ccc2c(c1)OCO2)Nc1ccc2c(c1)OCO2,9,1,-12
C[C@H](CO)N1C[C@H](C)[C@@H](CN(C)C(=O)Cc2ccncc2)Oc2cc(C3=CCCCC3)ccc2S1(=O)=O,/,-5,/
CCC(=O)N1CC(=O)N2[C@@H](CO)[C@H](c3ccc(-c4ccncc4)cc3)[C@@H]2C1,/,2,/
CCOC(=O)C1CCN(c2ncnc3c2cnn3-c2ccc(OC)cc2)CC1,4,/,16
CCC(=O)N(C)C[C@@H]1Oc2cc(-c3cncnc3)ccc2S(=O)(=O)N([C@@H](C)CO)C[C@@H]1C,/,1,/
O=c1c2[nH]c3ccccc3c2ncn1CCC1=CCCCC1,0,/,24
C[C@H](O)C#Cc1cnc2c(c1)C(=O)N([C@H](C)CO)C[C@H](C)[C@@H](CN(C)C(=O)Cc1ccccn1)O2,/,0,/
Cc1c(C(=O)c2ccccc2)c2ccccn2c1CCc1ccccn1,-1,13*,18
Cc1nn2cc(-c3cccc(Cl)c3)cnc2c1Br,7,10*,30
COc1ccc(S(=O)(=O)N2CCCCC2c2cc(C(=O)Nc3ccccc3)no2)cc1 (configuration not stated),7,-4,/
O=C(CC(=O)c1ccncc1)c1ccccc1,0,0,/
CCCN1[C@@H]2Cn3c(ccc(/C=C/c4ccccc4)c3=O)[C@H]1[C@@H](C(=O)NCC1CC1)[C@@H]2CO,/,1,/
SMILES,PrPC surface inh,TcdB GH inh,VHR inh abs
COCCN1C(=O)C(CC(=O)Nc2ccc(C(C)=O)cc2)SC1=Nc1ccccc1 (configuration not stated),6,5,57*
COc1ccccc1-c1nc(S(=O)(=O)c2ccccc2)c(N2CCCCC2)o1,4,1,13
Cc1ccnc(SC2CC(=O)N(c3ccc(Cl)cc3)C2=O)n1 (configuration not stated),-1,1,31
C/C=C/c1ccc([C@H]2[C@@H](CO)N(C(C)=O)C23CN(C(=O)NC2CCCC2)C3)cc1,/,-2,/
Cc1noc(C)c1NC(=O)N(C)C[C@@H]1Oc2ccc(NC(=O)Cc3ccccc3)cc2CC(=O)N([C@@H](C)CO)C[C@@H]1C,/,-1,/
COc1ccccc1N1CCN(C(=O)/C=C/c2ccccc2)CC1,-6,/,53*
Cc1noc(C)c1S(=O)(=O)Nc1ccc2c(c1)C(=O)N([C@@H](C)CO)C[C@@H](C)[C@@H](CN(C)C(=O)Nc1ccc(C(F)(F)F)cc1)O2,/,1,/

# Assay outcomes (PubChem BioAssay)
